Inhibition data for 25 compounds are collected here from PubChem BioAssay AID652010 (The Scripps Research Institute Molecular Screening Center, 2013).

Usually inhibition stands for the drop in the measured response relative to a control, in per cent.

Each structure is given as a SMILES string. Out of some 370,000 compounds screened, about 4,100 (1.1%) were called active. The list comes from a sample in which actives are over-represented; it also holds similar structures and randomly drawn compounds. Values without a mark were called inactive.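 The calls were made as follows: active = inhibition above the mean over all tested compounds plus 3 SD (cut at about 3.6% in these data); inactive = the rest.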

The nature of this experiment: DAX1 (NR0B1) inhibitors on StAR promoter, primary screen, cell-based, luminescence, SF-1 (NR5A1), full-length DAX-1 (AID 652010).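 Also: 0% = DAX-1 cells with DMSO and 100% = cells lacking DAX-1 with DMSO; higher inhibition means more luminescence from relief of DAX-1 repression.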 As to conditions: HEK293T StAR-luciferase reporter, SF-1/DAX-1 repression relief; at 6.8 µM; hits give high values.
Turning to `CC(C)(CNC(=O)c1ccc(Cl)c(S(=O)(=O)N2CCc3ccccc3C2)c1)N1CCOCC1`, the inhibition is -2.85%.
Take `COc1ccc(S[C@]2(C(=O)N(C)C)CC(=O)N(c3ccc(OC)cc3)[C@@H]2c2ccc(OC)cc2)cc1`: the inhibition was -0.46%.
In the case of `Cc1ccnc(NC(=O)CNC(=O)c2ccccc2)c1`, the inhibition is 6.34% (active).
As for `O=C(NCC1COc2ccccc2O1)c1ccc(NC(=O)c2cc(F)ccc2F)cc1` (stereo not given), the inhibition was -1.54%.
Regarding `CC1CCN(c2ccc(C(=O)O)cc2NS(=O)(=O)c2ccc(Br)s2)CC1`, the inhibition was -1.22%.
As for `Cc1cc(NC(=O)COc2ccccc2C#N)no1`, the inhibition was 4.34% (active).
Next, `O=C(CN1CCC(NC(=O)NCc2ccccc2)CC1)Nc1ccc2c(c1)OCCO2`: -0.91%; `NS(=O)(=O)c1ccc(CCNC(=O)c2ccc(Cl)cc2[N+](=O)[O-])cc1`: -0.5%; `O=S(=O)(Nc1ccc2nc(-c3ccco3)[nH]c2c1)c1ccccc1`: -0.15%.
Under `Cc1c(C=O)c2ccccc2n1CC(=O)O` stands 3.62% (active); under `CCOC(=O)c1cccnc1NC(=O)c1ccncc1`, 0.42%; under `CCCCn1nc(C(=O)N2CCc3ccccc32)c2ccccc2c1=O`, -1%.
Take `NS(=O)(=O)c1cc(C(=O)NCCOc2ccccc2)c(Cl)cc1Cl`: the inhibition was 0.12%.
Regarding `COc1cccc(C(=O)Nc2cc3c(cc2Br)OCCCO3)c1`, the inhibition is 2.47%.
On to `COC(=O)c1ccc(CSc2nnc(NC(C)C)s2)cc1`, for which the inhibition is -0.08%.
On to `Cc1ccc(OCCCC(=O)Nc2ccc3c(c2)OCCO3)cc1`, for which the inhibition is -0.75%.
Next, `CC(=O)N1CCc2cc(S(=O)(=O)NCCC(=O)N3CCCC3)ccc21`: -1.5%.
For `O=C(CSc1cccc[n+]1[O-])c1ccc(-c2ccccc2)cc1`, the inhibition is 6.13% (active).
Regarding `Cc1ccc(CN2CCC(N3CCC(C(=O)NCC4CCCO4)CC3)CC2)o1` (stereo not given), the inhibition is 0.9%.
On to `COc1ccc(/C=C2\CC3(OC(C)=O)CCCN2C3)cc1` (stereo not given), for which the inhibition is 1.13%.
For `O=C(O)C1CCCN1S(=O)(=O)c1ccc(Br)cc1` (stereo not given), the inhibition is 0.15%.
Take `CC(C)(C)c1ccc(/C=C/C(=O)NCCCn2ccnc2)cc1`: the inhibition is 0.37%.
For `O=S(=O)(NCC1CCCO1)c1ccc2ccccc2c1` (stereo not given), the inhibition is -0.46%.
As for `Cc1cc(C)cc(NC(=O)N2CCC(N(C)CCC(C)C)CC2)c1`, the inhibition is 1.03%.
Turning to `COc1ccc(-c2ccc(CN3C(CC(C)C)C(=O)N(Cc4cn(CC5CCCCC5)nn4)CCS3(=O)=O)cc2)cc1` (stereo not given), the inhibition was 2.67%.
